Holding throughout (assay): NCI-60 one-dose screen, 48 h (100 = growth as untreated, 0 = no growth, -100 = all killed)
Holding throughout (details): 10 µM unless noted

Experiment [1] concerns HCT-15 colon.
Experiment [2] concerns HT29 colon.
In experiment [3] the test system is SNB-75 CNS.
Experiment [4] deals with SNB-19 CNS.
For experiment [5], the system named is U251 CNS.
For experiment [6], the system named is PC-3 prostate.
The subject of experiment [7] is SK-MEL-5 melanoma.
Experiment [8] deals with UACC-62 melanoma.
Experiment [9] concerns LOX IMVI melanoma.
In experiment [10] the test system is SK-MEL-28 melanoma.

This note sets out measurements from PubChem BioAssay (NCI).

About 83,000 compounds went through this panel and 20% of them were active in at least one assay; those are over-represented in the sample as a whole.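 Testing used 96-well plates and a 48-hour single-concentration exposure. Example: -40 means 40% of the starting cells died.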 Values without a mark were called inactive. Active and inactive are the calls of the source. The calls were made as follows: active = growth percent below 10; inactive = the rest.

With `CC1CCCN(CCCCCOc2ccc3oc4ccc(Cl)cc4c(=O)c3c2)C1` (stereo not given), the growth is 2.05% (active) in experiment [1]; 4.5% (active) in [2]; 82.5% in experiment [3]; 86.4% in [4]; 68.2% in experiment [5]; 79.8% in [6]. Further, the growth in experiment [7] was -14.3% (active); in experiment [8], -43.1% (active); in experiment [9], 10.9%; in [10], 79.9%.

On to `COc1ccc(/C=C/C(=O)Nc2ncnc3nc[nH]c23)cc1`, for which the growth in experiment [1] is 92.2%; in [2], 96.5%; in experiment [3], 82%; in experiment [4], 99.7%; in experiment [5] it was 99.4%; in experiment [6], 98.1%. Further, the growth in experiment [7] was 94.8%; in experiment [8] it was 81.8%; in experiment [9], 101%; in experiment [10], 99.4%.

`Cc1c(C(=O)Nc2nc3ccccc3[nH]2)cnn1-c1ccccn1`: the growth in experiment [1] was 104%; in experiment [2], 66%; in experiment [3], 104%; in experiment [4], 101%; in experiment [5], 97.4%; in experiment [6], 93.1%. Moreover, the growth is 99.9% in experiment [7], 107% in experiment [8], 104% in experiment [9] and 112% in experiment [10].

For `Nc1c(C(=O)c2ccccc2)sc2nc(-c3cc4ccccc4o3)cc(-c3ccc(Cl)cc3)c12`, the growth in [1] is 86.4%; in [2] it was 106%; in experiment [3], 92.3%; in experiment [4], 111%; in experiment [5], 90%; in [6], 87.5%. Further, the growth in experiment [7] is 97.8%; in [8], 102%; in experiment [9], 86.5%; in experiment [10], 120%.

As to `COc1ccc(C(C)c2cc(OC)c(OC)c(OC)c2)cc1` (stereo not given), the growth in [1] was 18%; in [2], 4.2% (active); in experiment [3], 38.2%; in experiment [4], 34.1%; in experiment [5], 18%; in experiment [6], 24.5%. The growth in [7] was -31.5% (active); in [8], 28.1%; in [9], 26.1%; in experiment [10] it was 61.1%.

As for `C#CCN(CCCOc1ccc(Cl)cc1Cl)CCCSC(=O)CCCCCN1/C(=C\C=C2/CCCC(/C=C/C3=[N+](CCCCCC(=O)[O-])c4ccccc4C3(C)C)=C2Cl)C(C)(C)c2ccccc21`, the growth was 87.2% in experiment [1]; -26.7% (active) in experiment [2]; 42.4% in experiment [3]; 14.7% in experiment [4]; -63.8% (active) in experiment [5]; 20.9% in experiment [6]. For the same compound, the growth in experiment [7] is -25.7% (active); in experiment [8], -25.8% (active); in experiment [9], -29.8% (active); in experiment [10] it was -9.83% (active).

For `O=C1CCC23OC(C(O)c4ccccc4N12)C1C(Br)=NOC13` (stereo not given), the growth is 97.4% in [1]; 106% in experiment [2]; 80.8% in experiment [3]; 108% in experiment [4]; 107% in experiment [5]; 99.2% in experiment [6]. Further, the growth in experiment [7] is 111%; in experiment [8], 109%; in experiment [9], 99.7%; in experiment [10], 106%.

As for `OCCNc1nc(NCCO)nc(Nc2ccc(C3=NN(c4ccc(Cl)cc4)C(c4ccc(Cl)cc4)C3)cc2)n1` (stereo not given), the growth in experiment [1] was 48.4%; in [2], 30.5%; in [3] it was 51.1%; in experiment [4], 78.1%; in experiment [5], 43%; in experiment [6], 32.8%. The growth in experiment [7] is 78.2%; in experiment [8], 77.9%; in [9] it was 28.2%; in [10] it was 54.4%.

On to `C=C1C(=O)O[C@H]2[C@H]1CC/C(COC(=O)CCCCC(=O)OC/C1=C/CC[C@@]3(C)O[C@H]3[C@H]3OC(=O)C(=C)[C@@H]3CC1)=C\CC[C@@]1(C)O[C@@H]21`, for which the growth in [1] is 18.1%; in experiment [2] it was 40.1%; in experiment [3], 79.2%; in experiment [4], 89.9%; in experiment [5], 81.4%; in experiment [6], 68.6%. For the same compound, the growth in experiment [7] was 77.9%; in experiment [8] it was 48.3%; in experiment [9] it was 52.2%; in experiment [10], 76.8%.

With `C=C1C(=O)O[C@H]2[C@H]1CC/C(COC(=O)c1cccnc1)=C\CC[C@@]1(C)O[C@@H]21`, the growth in experiment [1] was 34.4%; in experiment [2] it was 33.5%; in experiment [3] it was 83.4%; in [4], 90.2%; in experiment [5], 88.5%; in [6], 66.1%. Moreover, the growth is 88.9% in [7], 69.5% in experiment [8], 75% in experiment [9] and 89% in experiment [10].

Take `O=C1CC23OC4ON=C(Br)C4C2C(O)c2ccccc2N13` (stereo not given): the growth in experiment [1] is 99%; in experiment [2], 90.5%; in experiment [3] it was 79.9%; in experiment [4], 105%; in experiment [5] it was 110%; in experiment [6], 94.4%. The growth in experiment [7] is 111%; in experiment [8], 94.3%; in experiment [9], 88.8%; in experiment [10], 114%.

For the compound `COc1ccc(-c2cs/c(=N\N=C\c3ccc(O)cc3O)n2/N=C/c2ccc(O)cc2O)cc1`, the growth is -53.1% (active) in experiment [1]; -29% (active) in experiment [2]; 29.7% in experiment [3]; 5.62% (active) in experiment [4]; -35.8% (active) in experiment [5]; -67.3% (active) in experiment [6]. The growth in experiment [7] is -38.6% (active); in [8], -36.3% (active); in experiment [9] it was -36% (active); in [10] it was -22.9% (active).

For `c1ccc(-c2cn3ccnc3c(-c3ccc4c(c3)ncn4C3CCCCC3)n2)cc1`, the growth in [1] is 80.9%; in experiment [2] it was 90.8%; in experiment [3] it was 94.4%; in [4] it was 98.3%; in experiment [5] it was 95.6%; in experiment [6] it was 86.5%. Further, the growth in experiment [7] is 94.3%; in [8] it was 98%; in experiment [9] it was 95.1%; in [10], 111%.
